According to the supplement of paper PMC4166925:
± gives the standard deviation of the averaged measurements. In all, about 33,000 sequences were measured (“E-score (dimensionless, -0.5 to 0.5)”: median about -0.049, highest 2% from about 0.37 on). This is one part of a sample in which the highest values are shown more often than they occur.

System: T1, PmTbr T-box DNA-binding domain (GST fusion)
T1 sequence: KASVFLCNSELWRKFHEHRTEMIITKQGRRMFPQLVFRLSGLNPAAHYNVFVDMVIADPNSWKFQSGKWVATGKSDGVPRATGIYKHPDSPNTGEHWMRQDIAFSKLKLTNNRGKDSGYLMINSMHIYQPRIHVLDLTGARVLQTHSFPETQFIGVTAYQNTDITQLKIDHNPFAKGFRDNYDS
Assay: PBM E-score of 8-mer (E-score (dimensionless, -0.5 to 0.5)); Tbr is Tbrain of the sea star Patiria miniata (Pm) or the sea urchin Strongylocentrotus purpuratus (Sp); higher = stronger binding preference
Conditions: the construct has about 5 more residues each side
Experimental: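 Universal protein-binding microarray (Agilent AMADID 016060, 60-bp probes with a 35-bp variable region) incubated with 200 nM GST-fused Patiria miniata Tbr T-box DNA-binding domain (residues 272-466) in PBS pH 7.5. Scored for every ungapped 8-mer (given with its reverse complement) by the Universal PBM Analysis Suite as E-score (modified Wilcoxon-Mann-Whitney enrichment, range -0.5 to 0.5; >0.45 counts as bound) and Z-score of median probe intensity. Two replicate arrays (datasets 1 and 2).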
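Note: 200 nM protein in PBS on universal arrays averaged over duplicate arrays.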

Sequence	PBM E-score of 8-mer
AAGGTGAA	0.185 ± 0.013
AAGTTTCT	0.101 ± 0.091
CTGGCACC	0.411 ± 0.018
CGCACCGA	0.0275 ± 0.11
ACGCTAGT	0.036 ± 0.023
TGCGACAA	0.296 ± 0.013
GGGACACC	0.216 ± 0.077
AAGGGGGG	-0.444 ± 0.023
CTCGCGCA	0.191 ± 0.024
ATGACCAT	-0.23 ± 0.0083
AAAGTGTC	0.4215 ± 0.0027
ACTGCGAC	0.0881 ± 0.0041
AAGTGCCA	0.41 ± 0.0065
CCCGACCA	-0.0729 ± 0.075
ACCCTACG	0.0529 ± 0.027
ATGAGGTG	0.382 ± 0.018
CTACATGA	-0.0685 ± 0.044
AGATTCGG	-0.173 ± 0.036
GGTGGCAC	0.38829 ± 0.00023
GAGTGTAA	0.169 ± 0.061
ATAATGCC	-0.174 ± 0.081
CGCACTAG	0.167 ± 0.021
CACCTCGC	0.458 ± 0.0073
TTAAGAAA	-0.165 ± 0.066
ACACAGTG	0.229 ± 0.005

Sequence	PBM E-score of 8-mer
CAAGCACC	0.129 ± 0.016
CAAATGTC	0.0249 ± 0.12
ACATTTGA	0.038 ± 0.044
AACCTTAG	-0.0923 ± 0.0088
GATGCACC	-0.0938 ± 0.034
CGGTTAGA	-0.182 ± 0.026
AGTGTGTA	0.172 ± 0.073
CACACCGG	0.135 ± 0.057
GAGCGCGA	0.291 ± 0.019
ATGTGCCC	-0.0261 ± 0.068
AAGGACTT	-0.228 ± 0.067
CTCTCTGA	-0.253 ± 0.021
CCAAGTGA	0.146 ± 0.01
GCACGTGC	0.2695 ± 0.0011
CGGTTTGA	-0.1932 ± 0.0019
ACTTGCGA	0.386 ± 0.006
ACAAGTAT	0.112 ± 0.028
CTCAAGAA	-0.0351 ± 0.062
CCAACAAC	0.0262 ± 0.0053
AAGGGGCC	-0.0989 ± 0.015
GGGCGTTA	0.276 ± 0.0092
ACGCGAAA	0.133 ± 0.039
TCACTTCA	0.186 ± 0.021
CCCCTTCG	-0.126 ± 0.029
ACGTGCGA	0.4433 ± 0.0027

Sequence	PBM E-score of 8-mer
AAGTGTGT	0.34 ± 0.03
AAGGTGTC	0.4879 ± 0.0035
ACACATAG	0.268 ± 0.022
TGCCATAA	0.0817 ± 0.098
ATTAGGTG	0.374 ± 0.0089
CCACCTGC	0.299 ± 0.02
ACTCAGAC	0.0474 ± 0.069
GCTCGCAA	0.242 ± 0.015
ATCACCTA	0.392 ± 0.022
TGTGTCAA	0.372 ± 0.014
ACGTGACT	0.0526 ± 0.086
TCGCTTCA	0.177 ± 0.02
AGGTGTCC	0.45 ± 0.0092
TCGCGCGA	0.3886 ± 0.0024
CAAGTTGA	0.116 ± 0.0034
ATTGGCAG	0.0761 ± 0.012
CCGGTGTC	0.247 ± 0.0031
ATAGTAAG	-0.216 ± 0.029
AGCAAACA	0.0237 ± 0.023
AAACCTCT	-0.362 ± 0.051
GCAGACAA	-0.0224 ± 0.054
GAGTGTCA	0.436 ± 0.0041
AGAACATG	-0.102 ± 0.0022
CGAATTCC	-0.164 ± 0.079
AACCGCAT	-0.147 ± 0.042

Sequence	PBM E-score of 8-mer
GAGGTGTA	0.44018 ± 0.00028
ATTCGCGG	0.244 ± 0.039
AAGATCTC	0.061 ± 0.054
AGGGGGGC	-0.222 ± 0.034
ATCTCAAC	0.0437 ± 0.036
AAGTGTCC	0.281 ± 0.011
CACTTCAG	0.255 ± 0.025
GGCGACAC	0.402 ± 0.019
CACCACAG	0.131 ± 0.004
TTGTTAAA	0.199 ± 0.035
AAAGACAA	-0.172 ± 0.069
CGATAAGC	0.124 ± 0.049
CGTGTCGA	0.288 ± 0.052
GGTGCTAC	0.434 ± 0.0055
GACACACC	0.287 ± 0.073
GCCAGTCA	0.0625 ± 0.0016
TGCGCTAA	0.247 ± 0.036
CATCACAA	0.179 ± 0.006
CACCTGAC	0.387 ± 0.018
CCGTCACC	0.356 ± 0.03
CTAGGTTC	-0.0841 ± 0.0095
CTATCACC	0.431 ± 0.0063
ATAGGTGC	0.414 ± 0.0057
AACACTTA	0.42 ± 0.019
AAGCGCGG	0.0485 ± 0.038

Sequence	PBM E-score of 8-mer
GATATCCC	-0.147 ± 0.05
ACGTGTGC	0.174 ± 0.035
CCTAAGTC	-0.0839 ± 0.0091
CTTCACAC	0.4785 ± 0.0022
CGCACCTC	0.46 ± 0.012
ATGTCAAC	0.171 ± 0.006
TAGAACGA	-0.136 ± 0.028
GCTGGTTA	-0.0863 ± 0.064
GTGTCAGA	0.3931 ± 0.00061
GGTGTAAA	0.418 ± 0.0026
GCTGTCAA	0.323 ± 0.014
TGCGAACA	0.396 ± 0.0075
CCGACACG	0.261 ± 0.013
ATGTTGGA	-0.0683 ± 0.0083
TAGGTGCA	0.22 ± 0.024
ACACTCCT	0.228 ± 0.019
ATAGACTG	-0.0183 ± 0.043
ACGTGCGG	0.191 ± 0.05
CGCACCAA	0.251 ± 0.04
ACACCCGC	0.376 ± 0.011
AACTAGGC	-0.0964 ± 0.044
GGCTTAAA	-0.302 ± 0.016
CGAGGTCA	0.0395 ± 0.11
AACCTATG	-0.141 ± 0.019
ACTTTTTC	0.124 ± 0.02

Sequence	PBM E-score of 8-mer
GGTGCAAC	0.299 ± 0.033
CGATCCAG	-0.0702 ± 0.018
TGTGCGAA	0.448 ± 0.0066
CTGTTCTC	0.0542 ± 0.017
AGCCCCGC	-0.0835 ± 0.072
GTTAAACA	0.00153 ± 0.043
ATAACACC	0.465 ± 0.0066
ATCACGCA	0.167 ± 0.0099
ACACCAAG	0.35 ± 0.005
CTGGTGCC	0.128 ± 0.018
AGTGCCAC	0.287 ± 0.014
ACCTGGCA	0.288 ± 0.011
CCCACTCG	0.0373 ± 0.049
CCTTCACA	0.395 ± 0.014
ATTAGCAC	0.417 ± 0.016
AGAAGGGC	-0.11 ± 0.013
CGAGGAGC	-0.0722 ± 0.028
CGGTGCTA	0.321 ± 0.0088
ATCCTGCC	-0.0684 ± 0.0044
ACTCACAT	-0.0309 ± 0.043
CGGTGGGA	-0.0368 ± 0.0018
TGAGCAAA	0.0705 ± 0.069
CGGTGTCC	-0.00395 ± 0.072
ACCCTTGC	0.0156 ± 0.051
TAGTGAGA	0.278 ± 0.022

Sequence	PBM E-score of 8-mer
CTTCTCGC	0.229 ± 0.027
GCTTGCGA	0.105 ± 0.024
AATGCAGG	-0.116 ± 0.0066
ATAGGCCC	-0.141 ± 0.098
ACCACCTA	0.205 ± 0.0085
GGTGTCGA	0.461 ± 0.0086
TCGATTCA	0.0262 ± 0.015
AACACGAG	0.132 ± 0.0066
GTTCGAAA	-0.132 ± 0.091
ACACTTTA	0.338 ± 0.029
CGAGACTC	0.0667 ± 0.093
TATTGGGA	-0.222 ± 0.0037
GGGGGTTA	-0.158 ± 0.1
TCTAAGAA	-0.239 ± 0.028
ACAGGTGA	0.406 ± 0.0049
CCAGTGCG	0.133 ± 0.074
ACACGTGC	0.387 ± 0.023
CAGTGACG	0.134 ± 0.011
CGCTACCA	0.243 ± 0.024
TCACCTGA	0.353 ± 0.019
ACGACACC	0.421 ± 0.018
GCCACCCA	0.0536 ± 0.024
